Experimental data: ChEMBL document CHEMBL1157539, “Thousands of chemical starting points for antimalarial lead identification” (Nature, 2010)

Key:
Type in all cases: functional
Plasmodium falciparum [1] = assay: GSK_TCMDC: Inhibition of Plasmodium falciparum 3D7 in whole red blood cells, using parasite LDH activity as an index of growth. Test compounds present at 2uM
Plasmodium falciparum [2] = assay: GSK_TCMDC: Inhibition of Plasmodium falciparum Dd2 in whole red blood cells, using parasite LDH activity as an index of growth. Test compounds present at 2uM
HepG2 = assay: GSK_TCMDC: Percent inhibition of human HepG2 cell line. Test compounds present at 10uM.

Structure (SMILES) | Inhibition (Plasmodium falciparum [1]) [%] | Inhibition (Plasmodium falciparum [2]) [%] | Inhibition (HepG2) [%]
Cc1cccc2nc(-c3cccc(-c4ccc(NC(=O)CN5CCN(C)CC5)cc4)c3)[nH]c12 | 100 | 99 | 45
O=C(NCc1ccc(F)cc1)Nc1cccc(-c2ccc(-c3nc4ccccc4[nH]3)cc2)c1 | 100 | 49 | 45
COc1ccc2nc(-c3cc(-c4ccc(NC(C)=O)cc4)cnc3N)[nH]c2c1 | 93 | 73 | 55
COc1ccc(CCNCCCCNCCc2ccc(OC)c3ccccc23)c2ccccc12.CS(=O)(=O)O | 100 | 33 | 100
Nc1ncc(Cc2ccc3c(ccc4ccccc43)c2)c(N)n1 | 97 | 3 | 9
O=S(=O)(c1ccccc1)C1CC1 | 89 | 65 | 0
Cl.N=C(NCCCCC1CCCCC1)c1cccc(C(=N)NCCCCC2CCCCC2)n1 | 100 | 19 | 99
CCOc1cc(C)ccc1C1CCN(CCCCNC(=O)c2cnc(-c3ccc(C(F)(F)F)cc3)[nH]2)CC1 | 95 | 97 | 16
Cc1cc2c(cc1C(F)(F)F)N(C(=O)Nc1ccc(OCCN(C)C)c(C(F)(F)F)c1)CC2.Cl | 93 | 23 | 38
O=C(NCc1ccccc1F)c1ccc(N2CCC(NCc3cccc(-n4cccn4)c3)CC2)cc1 | 89 | 3 | 9
O=C(NCCCCN1CCC(c2cccc3ccccc23)CC1)c1ccc(NC(=O)c2ccc(Cl)cc2)cc1 | 99 | 39 | 20
Cc1c(F)cc(C(=O)NC2CC2)cc1-c1ccc2c(cnn2S(=O)(=O)c2ccc(F)c(F)c2)c1 | 91 | 76 | 49
Cc1cc(N(C)C)nc(Nc2ccc(NC(=O)c3ccccc3Cl)cc2)n1 | 88 | 31 | 3
CCN(CC)CCCN(Cc1ccc(-c2ccc(C(F)(F)F)cc2)cc1)C(=O)Cn1c(SCc2cccc(F)c2F)cc(=O)c2ccccc21.O=C(O)C(O)C(O)C(=O)O | 87 | 82 | 45
COc1cc2nc(Nc3ccc4c(ccn4Cc4ccccc4)c3)nc(Nc3ccc4c(ccn4Cc4ccccc4)c3)c2cc1OC | 89 | 80 | 0
COc1cc2nc(N3CCC(CNC(=O)c4ccc(-c5ccc(C(=O)N(C)C)cc5OCCN(C)C)cc4)CC3)nc(N)c2cc1OC | 95 | 0 | 0
Cc1ccc(Nc2nc(C)cc(NC3CCN(C)CC3)n2)cc1 | 100 | 21 | 14
Br.CC(C)(C)c1ccccc1OCCCON1C(=N)N=C(N)NC1(C)C | 95 | 98 | 63
CCN(CC)CCCN(C(=O)c1cc2c(C)nn(-c3ccccc3)c2s1)c1nc(-c2ccc(OC)cc2)cs1.Cl | 89 | 32 | 12
CC(=O)Nc1ccc(C(=O)Nc2cccc(-c3ccc(-c4nc5cc(C(F)(F)F)ccc5[nH]4)cc3)c2)cn1 | 100 | 100 | 46
CN1CCN(CC(=O)Nc2cccc(-c3ccc(-c4nc5cc(C(F)(F)F)ccc5[nH]4)cc3)c2)CC1 | 100 | 94 | 37
Cc1ccc2nc(C)n(C3CCN(C(=O)C4(c5ccccc5)CC4)CC3)c2c1 | 100 | 83 | 8
O=c1cc(NC[C@H]2CCC[C@@H]2NC2CCCc3c2[nH]c2ccccc32)[nH]c2ccccc12 (some centres undefined) | 100 | 25 | 6
CC(CCc1ccc(OCc2ccccc2)cc1)NCC(O)c1ccccc1 (centres undefined) | 86 | 72 | 9

Structure (SMILES) | Inhibition (Plasmodium falciparum [1]) [%] | Inhibition (Plasmodium falciparum [2]) [%] | Inhibition (HepG2) [%]
Cc1c(Cn2ncc(N3CC(C)NC(C)C3)c(Cl)c2=O)cccc1NC(=O)Nc1ccc(-c2ccccc2)cc1.O=C(O)C(F)(F)F (centres undefined) | 97 | 35 | 97
O=C(O)C(F)(F)F.Oc1ccc(CN2CCC(NCc3cccc(C(F)(F)F)c3)CC2)cc1 | 100 | 64 | 10
O=C(n1c(-c2cc3ccccc3n2C(=O)C(F)(F)F)cc2ccccc21)C(F)(F)F | 94 | 80 | 30
O=C(NCCNc1nc(NCCNC(=O)Nc2ccccc2)c2ccc(=O)n(-c3c(F)cccc3F)c2n1)Nc1ccccc1 | 94 | 87 | 1
CCCCCOc1ccc(C(O)C(CN2CCCCC2)c2ccccc2)cc1.Cl (centres undefined) | 98 | 95 | 11
Cc1ccc(O)cc1C[C@@H]1C(=O)CC[C@@]2(C)[C@H]1CC[C@]2(C)O | 96 | 0 | 4
Fc1cccc(Nc2nc(NCc3ccc(Cl)c(Cl)c3)nc(Nc3cccc(F)c3)n2)c1 | 99 | 7 | 0
COc1c(C2CCN(CCCCNC(=O)c3cc(-c4ccc(C#N)cc4)n[nH]3)CC2)ccc2c1CCCC2 | 86 | 15 | 36
CN(C)Cc1ccc(-c2ccc(NC(=O)c3ccc4c(=O)n(Cc5ccccc5)cnc4c3)cc2)cc1 | 100 | 39 | 94
CS(=O)(=O)CCNCc1ccc(-c2ccc3ncnc(Nc4ccc(OCc5ccccc5)c(Cl)c4)c3c2)o1.Cl [GW574783B] | 100 | 76 | 4
O=C(O)C(F)(F)F.O=C1OC(c2ccccc2)(c2ccccc2)CN1CC1CCN(Cc2ccc(O)c(Cl)c2)CC1 | 98 | 90 | 26
Cl.ON=C1CCc2cc(-c3nc(-c4ccc(OCCN5CCCCC5)cc4)[nH]c3-c3ccncc3)ccc21 | 99 | 54 | 73
Cc1ccc(CNC(=O)c2cc3c(=O)n4cccc(C)c4nc3n(CCN3CCOCC3)c2=N)cc1 | 97 | 21 | 31
COc1ccc(CN2CCC(C(=O)Nc3cccc(-c4cccc(Cl)c4)c3)CC2)cc1O | 91 | 0 | 25
CC(C)Sc1nc2c(c(=O)n1CCc1ccccc1)C1(CCCCC1)Cc1ccccc1-2 | 92 | 5 | 8
CCN(CC)CCN1C(=O)c2oc3ccc(F)cc3c(=O)c2C1c1cccc(Cl)c1 (centres undefined) | 99 | 93 | 0
Cc1cc2nc(-c3ccc(C(=O)NCc4ccc(Cl)c(Cl)c4)cc3)[nH]c2cc1C | 96 | 83 | 6
O=C(Nc1ccc(CN2CCOCC2)cc1)c1ccc(-c2cc(Cl)ccc2Cl)o1 | 100 | 13 | 5
O=C(Cc1ccc(Cl)cc1)Nc1cc(Cl)ccc1Cn1cnc(N2CCNCC2)cc1=O.O=C(O)C(F)(F)F | 97 | 2 | 9
CCCC1(C)CSc2ccccc2C(c2ccccc2)N1 (centres undefined) | 87 | 2 | 60
COc1ccccc1-c1ccc(CNC(=O)C(CN2CCN(C)CC2)c2ccccc2)cc1 (centres undefined) | 90 | 4 | 3
CC[C@H](C)CNC(=O)c1cccc(-c2ccc(CN3CCC(N4CCCC4)CC3)cc2)n1.O=C(O)C(F)(F)F | 100 | 82 | 41
CC(C)n1c(CC2CCN(CC3CCN(C(=O)/C=C/c4ccc(Cl)c(Cl)c4)CC3)CC2)nc2ccccc21 | 100 | 23 | 19
CN1CCN(CC(=O)Nc2cccc(-c3ccc(-c4nc5cc(C(F)(F)F)ccc5[nH]4)s3)c2)CC1 | 100 | 95 | 36
